We go through eight molecules from PubChem BioAssay (NCI).

About 83,000 compounds went through this panel and 20% of them were active in at least one assay; those are over-represented in the sample as a whole.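 Step 1: grow cells in 96-well plates. Step 2: add test compound at a single concentration. Step 3: incubate 48 h. Step 4: record percent growth.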 A number with no mark means an inactive call. Active and inactive are the calls of the source. How the source made its calls: active means growth percent below 10; inactive means the rest.

Test systems include DU-145 prostate; K-562 leukemia; MALME-3M melanoma; MDA-MB-231 breast; RXF 393 renal; SF-268 CNS; SF-295 CNS; SF-539 CNS; UACC-257 melanoma; HCT-15 colon; HT29 colon; SNB-75 CNS; U251 CNS; PC-3 prostate; SK-MEL-5 melanoma; UACC-62 melanoma; LOX IMVI melanoma; SK-MEL-28 melanoma; SNB-19 CNS.
What all share (experiment): NCI-60 one-dose screen, 48 h (100 = growth as untreated, 0 = no growth, -100 = all killed)
What all share (details): 10 µM unless noted

Take `CCC1S/C(=N\N=C(\C)c2cc3cc(Cl)ccc3o2)N(c2ccccc2)C1=O` (stereo unspecified): the growth in the experiment with DU-145 prostate was 131%; in the experiment on K-562 leukemia, 92.2%; in the experiment with MALME-3M melanoma, -3.03% (active); in the experiment on MDA-MB-231 breast, 89.4%; in the experiment on RXF 393 renal, 131%; in the experiment on SF-268 CNS, 108%. Moreover, the growth with SF-295 CNS was 103%; in the experiment with SF-539 CNS it was 122%; with UACC-257 melanoma, 154%; in the experiment with HCT-15 colon, 107%; in the experiment with HT29 colon, 111%; in the experiment with SNB-75 CNS, 110%. Moreover, the growth in the experiment on U251 CNS was 99%; in the experiment with PC-3 prostate it was 84.6%; in the experiment on SK-MEL-5 melanoma, 49.5%; in the experiment on UACC-62 melanoma, 88.9%; in the experiment on LOX IMVI melanoma, 85.4%; in the experiment with SK-MEL-28 melanoma, 111%.
In the case of `CC/C=C\C[C@H](O)C/C=C1/C(=O)C=C[C@@H]1C/C=C\CCCC(=O)O`, the growth in the experiment with DU-145 prostate is 60.2%; with K-562 leukemia it was 17.1%; in the experiment with MALME-3M melanoma, 67.5%; in the experiment with MDA-MB-231 breast it was 56.7%; in the experiment on RXF 393 renal, 94.2%; in the experiment with SF-268 CNS, 81.3%. The growth in the experiment on SF-295 CNS was 96%; in the experiment on SF-539 CNS, 59.2%; with UACC-257 melanoma, 55.2%; with HCT-15 colon it was 74.6%; in the experiment with HT29 colon, 47.9%; in the experiment on SNB-75 CNS, 88.9%. For the same molecule, the growth was 65% with SNB-19 CNS; 3.29% (active) in the experiment on U251 CNS; 61.3% in the experiment with PC-3 prostate; 60.3% with SK-MEL-5 melanoma; 27.7% with UACC-62 melanoma; 17.4% in the experiment with LOX IMVI melanoma. In addition, in the experiment on SK-MEL-28 melanoma, the growth was 54.4%.
With `C[C@@H]1O[C@@H](O[C@@H]2C[C@H](c3ccc4c(c3O)C(=O)C3=C(C4=O)[C@@]4(O)C(=O)C[C@](C)(O)C[C@@]4(O)C=C3)O[C@H](C)[C@H]2O)CC[C@@H]1O[C@H]1C[C@@H](O)[C@H](O)[C@@H](C)O1`, the growth is 110% in the experiment with DU-145 prostate; 94.4% in the experiment on K-562 leukemia; 65.4% in the experiment with MALME-3M melanoma; 105% in the experiment on MDA-MB-231 breast; 113% in the experiment on RXF 393 renal; 87% in the experiment with SF-268 CNS. For the same molecule, the growth in the experiment with SF-295 CNS is 102%; in the experiment with SF-539 CNS, 100%; with UACC-257 melanoma, 98.4%; in the experiment with HCT-15 colon, 94.8%; in the experiment with HT29 colon it was 108%; in the experiment with SNB-75 CNS it was 90.7%. Moreover, the growth in the experiment with SNB-19 CNS is 100%; in the experiment with U251 CNS it was 98.7%; in the experiment with PC-3 prostate, 96%; in the experiment on SK-MEL-5 melanoma, 101%; in the experiment with UACC-62 melanoma, 97.8%; in the experiment with LOX IMVI melanoma, 94.6%. Further, in the experiment on SK-MEL-28 melanoma, the growth was 116%.
As for `CCOC(=O)c1ccccc1-c1c2ccc(=[N+](C)C)cc-2oc2cc(N(C)C)ccc12`, the growth in the experiment with DU-145 prostate was 25.3%; with K-562 leukemia, 10.2%; in the experiment with MALME-3M melanoma it was 28.2%; in the experiment on MDA-MB-231 breast, 11.7%; in the experiment on RXF 393 renal it was 18.4%; in the experiment on SF-268 CNS it was 20.8%. Further, the growth with SF-295 CNS was -26.9% (active); with SF-539 CNS, -5.48% (active); in the experiment with UACC-257 melanoma it was 5.13% (active); with HCT-15 colon, 70.2%; in the experiment on HT29 colon, -0.175% (active); with SNB-75 CNS it was 7.68% (active). Also, the growth in the experiment with SNB-19 CNS was 18.2%; in the experiment with U251 CNS, 14.6%; in the experiment on PC-3 prostate, 5.32% (active); in the experiment with SK-MEL-5 melanoma it was -68.1% (active); with UACC-62 melanoma, 9.47% (active); in the experiment with LOX IMVI melanoma, 94.6%. Further, the growth in the experiment with SK-MEL-28 melanoma is 32%.
With `CS(=O)(=O)Nc1cc(-c2ccc3ncc(C#N)c(Nc4ccc(F)c(Cl)c4)c3c2)cnc1Cl`, the growth with DU-145 prostate is 10.2%; with K-562 leukemia it was 16.2%; in the experiment on MALME-3M melanoma it was -38.6% (active); with MDA-MB-231 breast, -0.718% (active); in the experiment with RXF 393 renal, -39.2% (active); in the experiment with SF-268 CNS it was 8.18% (active). The growth with SF-295 CNS was -28.2% (active); in the experiment on SF-539 CNS, -27.4% (active); with UACC-257 melanoma it was 4.72% (active); in the experiment with HCT-15 colon, 8.1% (active); with HT29 colon, 1.84% (active); in the experiment with SNB-75 CNS, -6.88% (active). The growth is 14.3% with SNB-19 CNS; -15.4% (active) in the experiment with U251 CNS; 8.23% (active) in the experiment with PC-3 prostate; -90% (active) with SK-MEL-5 melanoma; -10.7% (active) with UACC-62 melanoma; -53.7% (active) in the experiment on LOX IMVI melanoma. The growth in the experiment on SK-MEL-28 melanoma is 5.07% (active).
Consider `CC1CCN(C(=S)SCC(=O)NC(=O)c2ccccc2)CC1`, for which the growth with DU-145 prostate is 107%; in the experiment on K-562 leukemia, 97.1%; with MALME-3M melanoma it was 95.5%; in the experiment on MDA-MB-231 breast, 117%; with RXF 393 renal, 136%; with SF-268 CNS it was 100%. The growth in the experiment on SF-295 CNS was 105%; in the experiment on SF-539 CNS it was 99.2%; in the experiment on UACC-257 melanoma, 102%; with HCT-15 colon, 109%; in the experiment with HT29 colon it was 101%; in the experiment with SNB-75 CNS it was 96.5%. Also, the growth in the experiment on SNB-19 CNS is 111%; with U251 CNS, 106%; in the experiment with PC-3 prostate, 102%; in the experiment on SK-MEL-5 melanoma, 113%; with UACC-62 melanoma it was 106%; in the experiment with LOX IMVI melanoma it was 96.9%. Moreover, the growth with SK-MEL-28 melanoma was 111%.
As to `Cc1cc(Nc2ccc(C(=O)N3CCCC3)cc2)nc(NCCCNc2ccnc3cc(Cl)ccc23)n1`, the growth with DU-145 prostate is 91.5%; in the experiment on K-562 leukemia, 33.9%; with MALME-3M melanoma, 54.8%; in the experiment with MDA-MB-231 breast, 48.3%; in the experiment on RXF 393 renal, 101%; with SF-268 CNS, 67.8%. For the same molecule, the growth with SF-295 CNS is 103%; with SF-539 CNS, 65%; with UACC-257 melanoma, 105%; in the experiment with HCT-15 colon, 102%; in the experiment on HT29 colon, 68.9%; in the experiment on SNB-75 CNS, 91.2%. In addition, the growth is 84.1% in the experiment on SNB-19 CNS; 53.5% with U251 CNS; 93.3% in the experiment with PC-3 prostate; 92.3% in the experiment on SK-MEL-5 melanoma; 86.8% with UACC-62 melanoma; -67.1% (active) with LOX IMVI melanoma. Also, in the experiment on SK-MEL-28 melanoma, the growth is 92.1%.
Regarding `O=c1nc(-c2ccccc2)c2cc(-c3ccc(C(F)(F)F)nc3)ccc2[nH]1`, the growth was 103% in the experiment with DU-145 prostate; 103% with K-562 leukemia; 111% in the experiment on MALME-3M melanoma; 91.9% in the experiment on MDA-MB-231 breast; 105% in the experiment with RXF 393 renal; 98.1% in the experiment on SF-268 CNS. In addition, the growth with SF-295 CNS is 103%; in the experiment on SF-539 CNS, 93.2%; with UACC-257 melanoma, 109%; in the experiment with HCT-15 colon, 97.8%; in the experiment on HT29 colon, 111%; in the experiment with SNB-75 CNS, 117%. Besides, the growth in the experiment with SNB-19 CNS is 101%; in the experiment with U251 CNS, 105%; in the experiment on PC-3 prostate it was 96.2%; in the experiment with SK-MEL-5 melanoma, 94.8%; in the experiment with UACC-62 melanoma it was 97.3%; with LOX IMVI melanoma, 93.1%. For the same molecule, in the experiment with SK-MEL-28 melanoma, the growth was 108%.
